# Source: PubChem (several laboratories)
# Most compounds without a hit are left out; they make up all but 0.85% or so of the library.
# Keap1-Nrf2 PPI: Keap1-Nrf2 (human) interaction inhibition. Keap1 Kelch-Nrf2 peptide fluorescence polarization, 1536-well. inhibition, % at 9.4 µM. Q14145. hit rate 0.15% among 340,000. AID 504523; in the data active means inhibition above about 12%;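 further: human Keap1 Kelch domain with fluorescein labeled Nrf2 9mer peptide probe; 0% = neutral control wells and 100% = peptide positive control; higher means more block of Keap1 binding to Nrf2 peptide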
# E coli Lon inh: E. coli protease La inhibition; P0A9M0; purified E. coli Lon protease, fluorescence polarization; inhibition, % at 7.94 µM; hit rate 0.42% among 360,000; AID 602123; in the data active means inhibition above about 13%, passing the limit was not always enough;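 further: 0% = enzyme with probe and DMSO and 100% = no enzyme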
# ZTA counter: counter-screen for EBNA-1 inhibitors: inhibitors of Epstein-Barr virus ZTA; hit rate 0.15% among 320,000; ZTA-DNA binding, fluorescence polarization; AID 2234; inhibition, % at 11 µM; P03206; in the data active means inhibition above about 33%
# LANA DNA inh: blocks KSHV LANA C-terminal domain binding to DNA | MBP-C-LANA/FAM-LBS DNA binding, fluorescence polarization | inhibition, % at 9 µM | hit rate 0.078% among 340,000 | AID 504423;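 active means highest replicate inhibition at or above 60% at 9 µM, even if other replicates fall short; inactive means all replicates below 60% inhibition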;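 further: 0% = neutral control wells and 100% = 4 µM acridine orange control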
# EBNA-1 inhibitor: blocks EBNA-1 binding to DNA. hit rate 0.34% among 300,000. EBNA-1 DNA binding, fluorescence polarization. inhibition, % at 14.8 µM; in the data active means inhibition above about 28%
# Zta DNA confirm: EBV ZTA DNA binding inhibition, confirmation; shares compounds with ZTA counter; Zta-ZRE DNA binding, fluorescence polarization; inhibition, % at 11.1 µM; hit rate 30% among 320; AID 2361;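 active means mean inhibition across triplicate runs above the hit threshold derived for the original primary screen, cut at about 33% in these data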;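 further: 0% = Zta with DMSO and 100% = wells lacking Zta protein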
# EBNA-1 counter: EBNA-1 DNA binding inhibition, counter-screen for ZTA | shares compounds with ZTA counter | fluorescence polarization | inhibition, % at 14.8 µM | 320 tested, under 10 active | AID 2362; call rule not given here
# Active calls of the source: *; nt = no result given.
SMILES,Keap1-Nrf2 PPI,E coli Lon inh,ZTA counter,LANA DNA inh,EBNA-1 inhibitor,Zta DNA confirm,EBNA-1 counter
O=C(NCc1ccccc1)c1ccc2c(=O)n(CCCN3CCCC3=O)c(=S)[nH]c2c1,-3,-1,-4,0,6,nt,nt
O=C(CCCCl)NC(=S)Nc1ccc(CN2CCOCC2)cc1,-5,-8,11,-1,-1,nt,nt
Nc1c(N2CCCC2)cc(Cl)c2nonc12,-20,4,12,-4,12,nt,nt
Nc1c(O)ccc2c1C(=O)c1ccccc1C2=O,nt,nt,40*,nt,9,35*,6
Cc1ccc2oc(=O)c3cnn(CC(=O)NCCN(C)C)c3c2c1,-2,-10,-19,-1,3,nt,nt
Cc1ccc(-c2nn(-c3ccc(F)cc3)cc2C(=O)NCCCN2CCCC2=O)cc1,4,-6,nt,1,nt,nt,nt
CCCCn1c(N)c(N(CCOC)C(=O)CCCc2nc3ccccc3c(=O)[nH]2)c(=O)[nH]c1=O,-1,1,136*,2,2,3,1
O=c1c(Cl)c(Cl)cnn1Cc1ccccc1Cl,nt,nt,34*,nt,4,4,-1
N#C/C(=C/c1ccc(-c2cc(C(=O)O)cc(C(=O)O)c2)o1)c1nc2ccccc2s1,nt,nt,61*,nt,-5,25,-1
CCOC(=O)C(Cc1ccccc1)NC(=O)CCc1nnc2ccc(N3CCCC3)nn12 (centres undefined),3,-12,14,1,2,nt,nt
CCc1ccc(C(C)NC(=O)c2ccncc2)cc1 (centres undefined),-1,7,114*,0,-6,-7,5
O=C(COc1cccnc1[N+](=O)[O-])Nc1c(Cl)cccc1Cl,-3,6,nt,2,nt,nt,nt
CCOC(=O)C1=C(c2ccccc2)NC(=O)NC1c1ccsc1 (centres undefined),-2,9,nt,1,nt,nt,nt
CCc1nc2c(OCC(=O)c3ccc(F)cc3)cccn2c1N(C)C(=O)c1ccc(OC)cc1,nt,0,nt,nt,nt,nt,nt
COc1ccc(CNC(=O)CCS(=O)(=O)c2ccc3c(c2)NC(=O)CS3)cc1,0,-7,5,0,-2,nt,nt
O=C1CC(=O)N(Cc2ccco2)C(=S)N1,3,-159,55*,71*,6,-3,-6
O=C(COc1ccccc1/C=C\c1[nH]c(=O)[nH]c(=O)c1[N+](=O)[O-])Nc1ccccc1,-8,4,48*,3,-5,72*,-1
CCCCc1ccc(NC(=O)OC)cc1,-8,7,166*,0,2,0,3
O=C1/C(=C\c2c(NCCOCCO)nc3ccccn3c2=O)SC(=S)N1Cc1ccco1,0,-292,42*,0,2,24,7
CCCCCC/C(C)=C1/SC(=S)NC1=O,2,-36,10,-2,16,nt,nt
COc1ccccc1OCCn1cc(/C=C(\C#N)C(=O)NCc2cccs2)c2ccccc21,-3,-7,8,0,6,nt,nt
Nc1cc2nsnc2cc1Br,-85,5,68*,7,0,28,-3
O=C(Nc1cc(Cl)ccc1F)C1=COCCO1,3,3,-9,-1,-2,nt,nt
Cc1cc(C(=O)O)ccc1-n1c(C)ccc1C,nt,nt,55*,nt,23,57*,9
O=C(CSc1ccccc1)NCC1(N2CCOCC2)CCCCC1,-2,0,9,2,-6,nt,nt
SMILES,Keap1-Nrf2 PPI,E coli Lon inh,ZTA counter,LANA DNA inh,EBNA-1 inhibitor,Zta DNA confirm,EBNA-1 counter
NC(=O)c1ccc(NC(=O)CSc2nnc(-c3ccc4c(c3)OCO4)o2)cc1,2,2,35*,0,nt,18,6
Cc1ccc(S(=O)(=O)/N=C2/C=C(Sc3ncn[nH]3)C(=O)c3ccccc32)cc1,-40,6,41*,46,0,75*,-10
CCN1CCN(Cc2ccc(NC(=O)c3cc(NC(=O)c4cc5cccc(OC)c5o4)cc(OC)c3)cc2C(F)(F)F)CC1,-1,-1,37*,3,6,9,-6
CCOC(=O)C(CC)n1cnc2c(nnn2-c2ccc(F)cc2)c1=O (centres undefined),5,-2,-13,1,-9,nt,nt
COc1cc2nc(N(CCCN(C)C)C(=O)c3ccc(S(=O)(=O)N4CCc5ccccc54)cc3)sc2cc1OC,-10,-2,50*,-2,2,56*,8
CC1(c2nnnn2Cc2ccccc2)CCC(=O)N1CCCn1ccnc1 (centres undefined),nt,0,nt,nt,nt,nt,nt
Nc1c(C(=O)NCc2ccccc2)c2nc3ccccc3nc2n1CCCN1CCOCC1,-4,1,24,-3,5,nt,nt
O=C1C2C(C(=O)N1Cc1ccco1)C1C=CC2C12CC2 (centres undefined),-3,-2,-15,-1,-8,nt,nt
CC(=O)c1sc(NC(=O)c2oc3ccc(F)cc3c2C)nc1C,3,-13,67*,-1,nt,47*,8
CCc1nc2ccc(C(=O)Nc3cccc(OCC(=O)N(C)C)c3)cn2c1N(C)C(=O)c1cccc(OC)c1,nt,-4,nt,nt,nt,nt,nt
O=C(NC(c1ccc(Cl)cc1)c1cnccn1)C1CCN(Cc2cccc(C(F)(F)F)c2)CC1 (centres undefined),nt,-9,nt,nt,nt,nt,nt
CC1CCN(S(=O)(=O)c2nnc(NC(=O)c3cccc(Cl)c3)s2)CC1,-5,-11,-7,-1,7,nt,nt
O=C1Nc2ccc(Br)cc2/C1=C/c1ccc(C(=O)O)cc1,nt,nt,34*,nt,2,46*,4
Cc1cc2c(cc1C)C(c1ccccc1Br)CC(=O)N2 (centres undefined),-3,-10,33*,-1,4,-5,-6
CCN(CC)c1ccc(/C=C/c2ccc3ccc(OC)cc3[n+]2CC)cc1,-9,-15,50*,-8,11,30,-1
Cc1cc(=O)oc2c(CN3CCCC3)c(O)c(Cl)cc12,2,1,-4,5,6,nt,nt
CC(C)(C)n1nnnc1C(c1cccc(C#N)c1)N1CCCc2ccccc21 (centres undefined),-5,-2,44*,0,13,1,1
COc1ccc(NS(=O)(=O)c2ccc3c(c2)[C@H]2C=CC[C@H]2[C@@H](c2ccc(C(=O)O)cc2)N3)cc1,3,12,35*,113*,9,48*,7
CCCS(=O)(=O)NC(=O)C1(C)CCCN(C(=O)CSc2ccccc2)C1 (centres undefined),nt,-6,nt,nt,nt,nt,nt
Cc1ccc(S(=O)(=O)/N=C2/NC(=O)/C(=C/c3cc([N+](=O)[O-])ccc3O)S2)cc1,-40,-260,34*,-12,-7,41*,-1
CCCCn1nnnc1C1(C)CCC(=O)N1C1CC1 (centres undefined),nt,-3,nt,nt,nt,nt,nt
CCc1nc(SCC(=O)Nc2nccs2)c2oc3ccccc3c2n1,-6,2,42*,3,4,38*,16
O=C(CN1C(=O)CSc2ccc(S(=O)(=O)N3CCOCC3)cc21)NCc1ccc(Cl)cc1,3,-5,-1,-2,-12,nt,nt
CN(C)CCN(Cc1cccs1)S(=O)(=O)c1csc(C(N)=O)c1,-2,-9,2,0,-1,nt,nt
